# Test results published in the supplement of paper PMC13172266.
# Where a name gives a salt, the structure may show the parent alone.
# What was measured:
# Assay in all cases: cell proliferation relative to vehicle (% of vehicle); higher = less growth inhibition
# Settings in all cases: 72 h
# [1] = tested on: U2932 TK216-resistant clone 2
# Procedure, shortened: (§1)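 Each of 348 targeted inhibitors was tested at 500 nM or 50 nM for 72 h on U2932 cells, both parental and two clones resistant to an ETS-targeting agent. Readout was by MTT with absorbance read on a Cytation 3. Proliferation appears as percent of proliferating cells relative to vehicle (DMSO).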
# [2] = tested on: U2932 TK216-resistant clone 3
# Procedure, shortened: as §1
# [3] = tested on: U2932 parental
# Procedure, shortened: as §1
Compound,cell proliferation ([1]; 50 nM),cell proliferation ([1]; 500 nM),cell proliferation ([2]; 50 nM),cell proliferation ([2]; 500 nM),cell proliferation ([3]; 50 nM),cell proliferation ([3]; 500 nM)
COc1ccccc1OCC(O)CN1CCN(CC(=O)Nc2c(C)cccc2C)CC1 (configuration not stated) [Ranolazine],97.6,91.3,95,101,106,99.1
O=c1c(O)c(-c2ccc(O)c(O)c2)oc2cc(O)cc(O)c12 [Quercetin],110,119,108,106,101,106
CC[C@@]1(O)C(=O)OCc2c1cc1n(c2=O)Cc2cc3cc(O)ccc3nc2-1 [(S)-10-Hydroxycamptothecin],4.11,1.46,7.4,5.84,2.21,0.765
"O=C(CCCCCCC(=O)Nc1ccccc1)NO [Vorinostat (SAHA, MK0683)]",108,91.3,107,88.9,98.2,81.6
Cc1[nH]c(/C=C2\C(=O)Nc3ccc(S(=O)(=O)Cc4c(Cl)cccc4Cl)cc32)c(C)c1C(=O)N1CCC[C@@H]1CN1CCCC1,108,92.4,103,90.5,102,96.8
Nc1nc(N)c2nc(-c3cccc(O)c3)c(-c3cccc(O)c3)nc2n1,103,100,110,96.6,99,99.2
C[C@H](Nc1ncnc2nc[nH]c12)c1cc2cccc(Cl)c2c(=O)n1-c1ccccc1,103,92.2,95.6,94.3,106,108
Cn1cc(CNCC2CCN(c3ncc(C(=O)NO)cn3)CC2)c2ccccc21,8.61,5.78,11.4,10.2,4.68,0.113
"CN1CCN(c2ccc3nc(-c4c(N)c5c(F)cccc5[nH]c4=O)[nH]c3c2)CC1 [Dovitinib (TKI-258, CHIR-258)]",103,83.9,95.7,83.3,95.1,96.9
CC(C)CCN1c2nc(Nc3cc(F)c(O)c(F)c3)ncc2N(C)C(=O)C1C (configuration not stated),114,99.9,106,91.3,105,97.3
Clc1ccc(Nc2nnc(Cc3ccncc3)c3ccccc23)cc1 [Vatalanib (PTK787) 2HCl],109,99.8,108,113,93.1,102
Oc1nc(-c2ccc(C(F)(F)F)cc2)nc2c1CSCC2,90.3,108,111,95.1,99.3,98.2
Cn1c(Nc2ccc(C(F)(F)F)cc2)nc2cc(Oc3ccnc(-c4ncc(C(F)(F)F)[nH]4)c3)ccc21,96.1,80.7,98.8,96.7,95.6,88
Nc1ncn([C@H]2C[C@H](O)[C@@H](CO)O2)c(=O)n1 [Decitabine],72.5,59.1,92.9,78.3,85.1,73.1
Cn1cncc1[C@@](N)(c1ccc(Cl)cc1)c1ccc2c(c1)c(-c1cccc(Cl)c1)cc(=O)n2C [Tipifarnib],91.9,90.6,71.5,74.9,62.7,62.5
CC(C)(C(=O)NCC(F)(F)C(F)(F)F)C(=O)N[C@@H]1C(=O)Nc2ccccc2-c2ccccc21,105,109,105,100,98.7,86.5
CC(=O)c1c(C)c2cnc(Nc3ccc(N4CCNCC4)cn3)nc2n(C2CCCC2)c1=O,93.7,85.1,97.3,92.5,87.6,88.8
Cn1cc(/C=C2\C(=O)Nc3cccnc32)c2ccccc21,102,105,106,105,97.2,90
CN1CCN(Cc2ccc(-c3cnc4[nH]cc(-c5ccc6[nH]ccc6c5)c4c3)cc2)CC1,96.6,91.2,97.2,85.4,92.5,101
CC1(C)CC[C@]2(NC(=O)C(C)(F)F)CC[C@]3(C)[C@H](C(=O)C=C4[C@@]5(C)C=C(C#N)C(=O)C(C)(C)[C@@H]5CC[C@]43C)[C@@H]2C1 [Omaveloxolone (RTA-408)],95.5,10,103,23.8,93.8,14.7
O=C(NOCC1CC1)c1ccc(F)c(F)c1Nc1ccc(I)cc1Cl,102,90.6,98.5,90.8,96.2,95.7
COc1cc(CCc2cc(NC(=O)c3ccc(N4CC(C)NC(C)C4)cc3)n[nH]2)cc(OC)c1 (configuration not stated),102,101,103,102,98.4,95.6
CCOc1cc(C(=O)N2CCC(N3CCN(C)CC3)CC2)ccc1Nc1ncc2c(n1)N(C1CCCC1)c1ccccc1C(=O)N2C,95,74.3,95.4,65.4,94.8,75.5
COc1ccc(-c2nc(N3CCOCC3)c3sc(CN(C)c4ncc(C(=O)NO)cn4)cc3n2)cn1,0.345,2.02,3.18,9.31,0.767,3.78

Compound,cell proliferation ([1]; 50 nM),cell proliferation ([1]; 500 nM),cell proliferation ([2]; 50 nM),cell proliferation ([2]; 500 nM),cell proliferation ([3]; 50 nM),cell proliferation ([3]; 500 nM)
COC(=O)c1ccc2c(c1)NC(=O)/C2=C(\Nc1ccc(N(C)C(=O)CN2CCN(C)CC2)cc1)c1ccccc1 [Nintedanib (BIBF 1120)],105,94.8,93.4,81.7,102,96.6
NC(=O)c1ccc(N(C(N)=O)c2c(F)cccc2F)nc1-c1ccc(F)cc1F,106,100,108,99.3,99.3,98.7
O=c1sn(-c2cccc3ccccc23)c(=O)n1Cc1ccccc1 [Tideglusib],94,106,103,101,89.3,93.1
Nc1cccc2c1C(=O)N(C1CCC(=O)NC1=O)C2=O (configuration not stated) [Pomalidomide],95.8,94.7,91,84.7,93.2,84.3
CN[C@@H](C)C(=O)N[C@H]1CN(C(=O)CC(C)C)CC[C@H]2CC[C@@H](C(=O)NC(c3ccccc3)c3ccccc3)N2C1=O,106,111,94.6,105,94,103
Cc1nnc(C(C)C)n1C1C[C@H]2CC[C@@H](C1)N2CC[C@H](NC(=O)C1CCC(F)(F)CC1)c1ccccc1 (stereo in doubt) [Maraviroc],107,99.6,96,101,88,89.6
COc1cc(Nc2ncc(F)c(Nc3ccc4c(n3)N(COP(=O)(O)O)C(=O)C(C)(C)O4)n2)cc(OC)c1OC [Fostamatinib (R788)],96.7,92.8,97.2,95,96.7,93.6
CC(C)Oc1ccc(C(=O)N[C@H](CNC(=O)CN(C)C)Cc2ccc(-c3cn4cccc([C@H](C)O)c4n3)cc2)cc1Cl,45.4,15,34.3,14.4,47.6,14.6
CC(C)c1onc(-c2c(Cl)cccc2Cl)c1COc1ccc(/C=C/c2cccc(C(=O)O)c2)c(Cl)c1,105,112,104,105,108,111
COc1cc(Nc2ncc(F)c(Nc3ccc4c(n3)NC(=O)C(C)(C)O4)n2)cc(OC)c1OC [R406 (free base)],98,87.2,103,98.3,94.8,92.8
C[C@@H](O[C@H]1OCCN(Cc2n[nH]c(=O)[nH]2)[C@H]1c1ccc(F)cc1)c1cc(C(F)(F)F)cc(C(F)(F)F)c1 [Aprepitant],109,106,101,97.4,108,98.5
NC(=O)c1cccc2cn(-c3ccc([C@@H]4CCCNC4)cc3)nc12 [MK-4827(Niraparib) tosylate],103,91.7,109,103,92.5,97.1
COc1cc(-c2cc(-c3ccc(N4CCNCC4)cc3)cnc2C)cc(OC)c1OC,99.7,88.1,107,88.5,104,96.6
CC(C)(C)c1nc(-c2cccc(NS(=O)(=O)c3c(F)cccc3F)c2F)c(-c2ccnc(N)n2)s1,111,101,106,110,101,93
CNC(=O)c1ccccc1Sc1ccc2c(/C=C/c3ccccn3)n[nH]c2c1 [Axitinib],110,92.8,102,92.8,95.6,87.4
COc1cc(C(=O)N2CCC(N3CCN(C)CC3)CC2)ccc1Nc1ncc2c(n1)N(C)c1ccccc1C(=O)N2C,104,92.2,100,100,105,101
CNC(=O)c1cc(Oc2ccc(NC(=O)Nc3ccc(Cl)c(C(F)(F)F)c3)c(F)c2)ccn1 [Regorafenib (BAY 73-4506)],103,116,105,107,105,105
NC(=O)NO [Hydroxyurea],103,94.7,102,103,92.2,97.8
COc1ccc2c(Oc3ccc(NC(=O)c4c(C)n(CC(C)(C)O)n(-c5ccccc5)c4=O)nc3)ccnc2c1,102,103,95.4,97.4,103,97
Cc1cn(-c2cc(NC(=O)c3ccc(C)c(Nc4nccc(-c5cccnc5)n4)c3)cc(C(F)(F)F)c2)cn1 [Nilotinib (AMN-107)],106,110,102,106,103,103
CO[C@H]1C[C@@H]2CC[C@@H](C)[C@@](O)(O2)C(=O)C(=O)N2CCCC[C@H]2C(=O)O[C@H]([C@H](C)C[C@@H]2CC[C@@H](O)[C@H](OC)C2)CC(=O)[C@H](C)/C=C(\C)[C@@H](O)[C@@H](OC)C(=O)[C@H](C)C[C@H](C)/C=C/C=C/C=C/1C [Rapamycin (Sirolimus)],62.4,62.1,60.3,59.4,58.2,58.9
CN(C)CCOc1ccc(/C(=C(/CCCl)c2ccccc2)c2ccccc2)cc1 [Toremifene Citrate],102,84.4,101,75.1,101,88.8
Cc1cc(NC(=O)c2cccc(NC(=O)/C=C/CN(C)C)c2)ccc1Nc1nccc(-c2cccnc2)n1,99.5,106,108,116,96.8,103
